Measurements published in PubChem BioAssay (NCATS).
Inconclusive results are not listed. Entries that show only a call come without a potency. Calls of active or inactive are those of the source. Calls come from the whole dose curve; as a rule, active = well fitted curve in the direction sought with a large enough effect; inconclusive = small, poorly fitted or top-dose-only effect, or another doubt; inactive = no such curve, though single readings can be large; an effect the other way counts as inactive or inconclusive.

Assay: qHTS assay to identify small molecule inhibitors of chordoma cells - UCH-2 (AID 1259356)
Details: UCH-2 chordoma viability, CellTiter-Glo ATP luminescence, 48 h; series mostly up to 46.1 µM
Potency is the fitted concentration of half-maximal effect.

SMILES	Potency
NC1=NCC2c3ccccc3Cc3ccccc3N12 (configuration not stated)	inactive
O=C(O)CCCCCCCC(=O)O	inactive
NC(Cc1ccc(Cl)cc1)C(=O)O (configuration not stated)	inactive
CC(C)(Oc1ccc(CCNC(=O)c2ccc(Cl)cc2)cc1)C(=O)O	inactive
CN(C)CCOC(=O)COc1ccc(Cl)cc1	inactive
CC(N=C(NC#N)Nc1ccncc1)C(C)(C)C (configuration not stated)	inactive
COC(=O)C1=C(C)NC(C)=C(C(=O)OC(C)(C)CN(C)CCC(c2ccccc2)c2ccccc2)C1c1cccc([N+](=O)[O-])c1 (configuration not stated)	inactive
Cc1cc(C)c(/C=C2\C(=O)Nc3ccccc32)[nH]1	inactive
CCn1nc(C(=O)O)c(=O)c2cc3c(cc21)OCO3	inactive
Cc1ccc(S(=O)(=O)NC(=O)NN2CCCCCC2)cc1	inactive
C[N+](C)(C)CCOC(=O)CCC(=O)OCC[N+](C)(C)C	inactive
CC(C)(C)NCC(O)c1cc(O)cc(O)c1 (configuration not stated)	inactive
CC(C)NNC(=O)c1ccncc1	inactive
COCCc1ccc(OCC(O)CNC(C)C)cc1 (configuration not stated)	inactive
Cc1scc2c1N(C(=O)CN1CCN(C)CC1)c1ccccc1NC2=O	inactive
CC(=O)[C@]1(O)Cc2c(O)c3c(c(O)c2[C@@H](O[C@H]2C[C@H](N)[C@H](O)[C@H](C)O2)C1)C(=O)c1ccccc1C3=O	1.16 µM (active)
O=C1CC2(CCCC2)CC(=O)N1CCCCN1CCN(c2ncccn2)CC1	inactive
OCCN1CCN(CC/C=C2/c3ccccc3Sc3ccc(C(F)(F)F)cc32)CC1	inactive

SMILES	Potency
C(=C\c1ccccc1)/CN1CCN(C(c2ccccc2)c2ccccc2)CC1	inactive
CCCN(CCC)CCc1cccc2c1CC(=O)N2	inactive
c1cc(CN2CCCCC2)cc(OCCCNc2nc3ccccc3s2)c1	inactive
C=CCc1ccccc1OCC(O)CNC(C)C (configuration not stated)	inactive
COCCOC(=O)C1=C(C)NC(C)=C(C(=O)OC(C)C)C1c1cccc([N+](=O)[O-])c1 (configuration not stated)	inactive
CCCC(C(=O)OCCN(CC)CC)(c1ccccc1)c1ccccc1	inactive
C[C@]12CC[C@@H]3c4ccc(O)cc4C[C@@H](CCCCCCCCCS(=O)CCCC(F)(F)C(F)(F)F)[C@H]3[C@@H]1CC[C@@H]2O (some centres not stated)	inactive
NC(=Nc1ccccc1)Nc1ccccc1	inactive
COc1ccc([C@@H]2Sc3ccccc3N(CCN(C)C)C(=O)[C@@H]2OC(C)=O)cc1	inactive
CCCOc1ccccc1-c1nc2n[nH]nc2c(=O)[nH]1	inactive
Nc1c2c(nc3ccccc13)CCCC2O (configuration not stated)	inactive
CCCCCCCC/C=C\CCCCCCCC(=O)NCc1ccc(O)c(OC)c1	inactive
COc1cc2c(cc1OC)-c1cc(=Nc3c(C)cc(C)cc3C)n(C)c(=O)n1CC2	inactive
C#CCN(C)CCCOc1ccc(Cl)cc1Cl	inactive
Cc1nc2c([nH]1)c(=O)n(C)c(=O)n2Cc1ccco1	inactive
NC(=O)c1cn(Cc2c(F)cccc2F)nn1	inactive
CCn1ccnc1CC1COc2ccccc2O1 (configuration not stated)	inactive
CC(=O)Oc1cc(C(C)C)c(OCCN(C)C)cc1C	inactive

Assay: P-glycoprotein substrates identified in KB-8-5-11 adenocarcinoma cell line, qHTS therapeutic library screen (AID 1346987); note: nearly all actives have a fitted effect of over 65% in size
Details: KB-8-5-11 (P-gp overexpressing) viability, CellTiter-Glo, 72 h; series mostly up to 44.5 µM
Procedure, shortened: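 KB-8-5-11, a colchicine-selected P-gp-overexpressing KB-3-1 subline, was grown without colchicine for the assay. Cells were seeded at 500 cells/well, dosed in concentration-response and incubated 72 h at 37 degree C, 5% CO2. Viability was read by CellTiter-Glo luminescence.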

SMILES	Potency
NC1=NCC2c3ccccc3Cc3ccccc3N12 (configuration not stated)	inactive
O=C(O)CCCCCCCC(=O)O	inactive
NC(Cc1ccc(Cl)cc1)C(=O)O (configuration not stated)	inactive
CC(C)(Oc1ccc(CCNC(=O)c2ccc(Cl)cc2)cc1)C(=O)O	inactive
CN(C)CCOC(=O)COc1ccc(Cl)cc1	inactive
CC(N=C(NC#N)Nc1ccncc1)C(C)(C)C (configuration not stated)	inactive
COC(=O)C1=C(C)NC(C)=C(C(=O)OC(C)(C)CN(C)CCC(c2ccccc2)c2ccccc2)C1c1cccc([N+](=O)[O-])c1 (configuration not stated)	9.2 µM (active)
Cc1ccc(S(=O)(=O)NC(=O)NN2CCCCCC2)cc1	inactive
C[N+](C)(C)CCOC(=O)CCC(=O)OCC[N+](C)(C)C	inactive
CC(C)(C)NCC(O)c1cc(O)cc(O)c1 (configuration not stated)	inactive
CC(C)NNC(=O)c1ccncc1	inactive
Cc1scc2c1N(C(=O)CN1CCN(C)CC1)c1ccccc1NC2=O	inactive
CC(=O)[C@]1(O)Cc2c(O)c3c(c(O)c2[C@@H](O[C@H]2C[C@H](N)[C@H](O)[C@H](C)O2)C1)C(=O)c1ccccc1C3=O	4.11 µM (active)
O=C1CC2(CCCC2)CC(=O)N1CCCCN1CCN(c2ncccn2)CC1	9.2 µM (active)
OCCN1CCN(CC/C=C2/c3ccccc3Sc3ccc(C(F)(F)F)cc32)CC1	18.4 µM (active)
C(=C\c1ccccc1)/CN1CCN(C(c2ccccc2)c2ccccc2)CC1	inactive

SMILES	Potency
CCCN(CCC)CCc1cccc2c1CC(=O)N2	inactive
c1cc(CN2CCCCC2)cc(OCCCNc2nc3ccccc3s2)c1	14.6 µM (active)
C=CCc1ccccc1OCC(O)CNC(C)C (configuration not stated)	inactive
CCCC(C(=O)OCCN(CC)CC)(c1ccccc1)c1ccccc1	13 µM (active)
C[C@]12CC[C@@H]3c4ccc(O)cc4C[C@@H](CCCCCCCCCS(=O)CCCC(F)(F)C(F)(F)F)[C@H]3[C@@H]1CC[C@@H]2O (some centres not stated)	inactive
NC(=Nc1ccccc1)Nc1ccccc1	inactive
COc1ccc([C@@H]2Sc3ccccc3N(CCN(C)C)C(=O)[C@@H]2OC(C)=O)cc1	20.6 µM (active)
CCCOc1ccccc1-c1nc2n[nH]nc2c(=O)[nH]1	inactive
Nc1c2c(nc3ccccc13)CCCC2O (configuration not stated)	inactive
CCCCCCCC/C=C\CCCCCCCC(=O)NCc1ccc(O)c(OC)c1	inactive
COc1cc2c(cc1OC)-c1cc(=Nc3c(C)cc(C)cc3C)n(C)c(=O)n1CC2	25.9 µM (active)
Cc1nc2c([nH]1)c(=O)n(C)c(=O)n2Cc1ccco1	inactive
NC(=O)c1cn(Cc2c(F)cccc2F)nn1	inactive
CCn1ccnc1CC1COc2ccccc2O1 (configuration not stated)	inactive
CC(=O)Oc1cc(C(C)C)c(OCCN(C)C)cc1C	inactive
